Bioassay records as filed in PubChem.
JMJD2A Tudor = inhibitors of human JMJD2A Tudor domain; hit rate 4.4% among 390,000; O75164; AlphaScreen JMJD2A-Tudor / H3K4me3 peptide binding; Potency, µM (titrated, usually from 114 µM), most hits filed as inhibitors; also: nearly all actives have a fitted effect of over 50% in size
Target sequence (O75164 whole entry, looked up, the tested form may be a part): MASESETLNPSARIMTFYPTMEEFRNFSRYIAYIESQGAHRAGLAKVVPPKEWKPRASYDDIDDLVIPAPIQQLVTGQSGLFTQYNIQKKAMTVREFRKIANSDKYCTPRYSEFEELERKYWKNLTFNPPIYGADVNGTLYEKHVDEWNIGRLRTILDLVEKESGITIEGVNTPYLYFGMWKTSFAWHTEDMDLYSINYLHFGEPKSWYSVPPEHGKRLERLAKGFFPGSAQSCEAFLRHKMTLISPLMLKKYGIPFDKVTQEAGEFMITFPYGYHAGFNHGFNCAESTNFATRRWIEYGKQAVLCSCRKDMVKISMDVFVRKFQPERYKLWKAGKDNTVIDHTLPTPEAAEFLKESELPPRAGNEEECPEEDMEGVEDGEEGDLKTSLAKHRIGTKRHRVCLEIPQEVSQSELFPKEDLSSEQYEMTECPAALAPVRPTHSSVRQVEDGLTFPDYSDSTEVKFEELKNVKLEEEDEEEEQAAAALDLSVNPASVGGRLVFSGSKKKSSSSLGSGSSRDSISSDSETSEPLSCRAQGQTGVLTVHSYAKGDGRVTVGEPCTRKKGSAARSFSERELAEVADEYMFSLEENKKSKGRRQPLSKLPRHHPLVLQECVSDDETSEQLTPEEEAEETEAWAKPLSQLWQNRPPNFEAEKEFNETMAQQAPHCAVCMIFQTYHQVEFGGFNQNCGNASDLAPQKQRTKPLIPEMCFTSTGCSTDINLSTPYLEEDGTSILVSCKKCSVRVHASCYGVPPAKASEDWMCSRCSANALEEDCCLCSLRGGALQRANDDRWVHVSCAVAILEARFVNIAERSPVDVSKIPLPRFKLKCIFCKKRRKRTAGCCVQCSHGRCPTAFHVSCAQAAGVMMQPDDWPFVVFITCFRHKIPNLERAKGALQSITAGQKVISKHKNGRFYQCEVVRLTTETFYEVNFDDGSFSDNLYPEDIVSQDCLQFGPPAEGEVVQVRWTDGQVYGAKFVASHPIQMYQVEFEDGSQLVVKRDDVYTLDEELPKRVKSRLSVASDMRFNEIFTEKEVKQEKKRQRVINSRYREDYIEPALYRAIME
HP1b chromo inh = blocks HP1-beta chromodomain binding to methylated histone tails. P83916. Potency, µM (top dose mostly 114 µM), hits mostly inhibitors. AID 540317. hit rate 0.56% among 390,000. AlphaScreen HP1-beta / biotin-H3K9me3 peptide binding; also: nearly all actives have a fitted effect of over 70% in size
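AlphaScreen: HP1-beta (50 nM) preformed 30 min with biotin-H3(1-18)K9me3 peptide (50 nM) in PBS pH 7.4, 0.01% Tween-20. Compound added for 30 min at RT, then streptavidin donor/nickel chelate acceptor beads (10 ug/mL) for 30 min.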
BAZ2B block = inhibitors of human BAZ2B bromodomain; Potency, µM (doses to about 114 µM), usual class: inhibitors; AlphaScreen BAZ2B-H3K14Ac peptide displacement; hit rate 4.4% among 360,000; also: nearly all actives have a fitted effect of over 60% in size
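Compounds, titrated to a top concentration of 110 uM, were incubated 30 min at room temperature with preformed BAZ2B/acetyl-K14 H3 peptide complex (50 nM each). Proximity signal was measured by AlphaScreen after 20 min with beads.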
L3MBTL1 inh = L3MBTL1 (human) inhibition | AlphaScreen L3MBTL1–H3K9me1 peptide binding | Potency, µM (top dose mostly 57.1 µM), most hits filed as inhibitors | hit rate 0.66% among 230,000; also: nearly all actives have a fitted effect of over 60% in size
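Read-out is AlphaScreen signal from streptavidin donor and nickel chelate acceptor beads (10 ug/mL final each) bridging L3MBTL1 (50 nM) and biotinylated K9-monomethylated H3(1-15) peptide (75 nM), after 30 min compound exposure at room temperature.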
G9a inh = G9a (human) methyltransferase inhibition; Q96KQ7; G9a H3K9 monomethylation, AlphaScreen, 2 h; Potency, µM (doses to about 102 µM), hits mostly inhibitors; hit rate 8.8% among 350,000; AID 504332; also: nearly all actives have a fitted effect of over 75% in size
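Compounds were preincubated with 20 nM G9a for 15 min, after which biotinylated H3K9 peptide (500 nM) and SAM (20 uM) started a 2 h room-temperature reaction. Monomethylated product was quantified by antibody-based AlphaScreen chemiluminescence.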
Sfp PPTase inh = blocks B. subtilis Sfp PPTase activity; Q9F4F7; Biochemical Sfp PPTase activity, qHTS; Potency, µM, actives largely listed as inhibitors; hit rate 3.5% among 310,000;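 also: the enzyme is Sfp with the accession as filed and its product quenches rhodamine fluorescence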
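Fluorescence-quenching assay: 15 nM Sfp-PPTase preincubated 15 min at room temperature with compound, then 5 uM rhodamine-CoA and 12.5 uM BHQ-2-labelled YbbR peptide added. Fluorescence (ex 525/em 598 nm) read at start and after 30 min; difference gives rate.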
A number is an active result; - = inactive; ? = inconclusive; . = not tested or not shown; ! = not active in a repeat; [ ] = another dose, or the depositor's remark. This is a sample that favours compounds with a hit; in the whole collection about 12% have one here. Calls follow the shape of the dose curve; as a rule, active = well fitted curve in the direction sought with a large enough effect; inconclusive = small, poorly fitted or top-dose-only effect, or another doubt; inactive = no such curve, though single readings can be large; an effect the other way counts as inactive or inconclusive.

SMILES	JMJD2A Tudor	HP1b chromo inh	BAZ2B block	L3MBTL1 inh	G9a inh	Sfp PPTase inh
COC(=O)c1c(C)nc(C)c(C(=O)OC)c1-c1ccsc1	-	-	-	-	-	-
COc1ccc(CN2CCN(S(=O)(=O)c3ccc(F)cc3)CC2)cc1OC	3.2µM	?	32µM	-	10µM	?
Nn1c(SCc2c(F)cccc2F)nnc1-c1ccccn1	8.91µM	-	12.6µM	20µM	-	-
O=C(CN1CCOCC1)N1CCc2ccccc2C(c2ccccc2)C1 (stereo unspecified)	-	-	-	-	?	?
COc1ccc2c(C)cc3n[nH]c(=S)n3c2c1	0.71µM	?	?	-	1µM	16µM
O=C(Nc1ccc(Br)cc1)c1cccc(N2C(=O)C3C4CCC(C4)C3C2=O)c1 (stereo unspecified)	-	-	-	?	-	-
C[N+](C)(C)CCN(Cc1ccc(Cl)cc1)c1ccccn1	-	-	50.1µM	-	-	-
COC(=O)c1cc(S(=O)(=O)Nc2cccc(-c3cnco3)c2)oc1C	-	-	-	.	-	-
OCc1ccccc1N=Cc1cccnc1	-	-	-	.	-	-
c1ccc(-c2nc3ccccc3[nH]2)cc1	-	-	-	.	-[12.7 µM]	-
Clc1ccc(-c2ccc(C=Nc3ccc(N4CCOCC4)cc3)o2)cc1	-	-	-	-	-	-
CC1CCN(C(=O)Nc2ccc3nc(-c4ccco4)c(-c4ccco4)nc3c2)CC1	12.6µM	11.2µM	.	.	.	.
COc1ccc(NC(=O)CNc2cc(S(=O)(=O)N3CCOCC3)ccc2NCC2CCCO2)cc1 (stereo unspecified)	-	-	.	-	6.31µM	-
CCn1cnc2cc(NCc3ccc(Cl)cc3)ccc21	?	-	?	.	50µM	-
Cc1nc(-c2ccc(S(=O)(=O)NCc3ccc(F)cc3)cc2)co1	-	-	-	.	-	.
Cn1ncc2c(NCc3cccc(Cl)c3)ncnc21	-	-	-	.	-	.
CCOC(=O)CSC1=NC(=O)/C(=C/c2ccc(OC)cc2)S1	-	-	-	-	7.08µM	17.8µM
CC(=O)c1ccc(NC(=O)Cn2c(-n3nc(C)cc3C)nc(C)cc2=O)cc1	?	-	-	.	?	.
O=[N+]([O-])c1ccc(/C=N/n2cn[nH]c2=S)cc1	7.1µM	-	-	-	7.9µM	-
COc1ccc2oc(=N)c(C(=O)NCc3ccccc3)cc2c1	-	-	-	-	35µM	-
Cc1ccc(C)c(S(=O)(=O)Nc2nc3ccc(S(N)(=O)=O)cc3s2)c1	50.1µM	-	-	.	10µM	?
O=C(NC(=S)Nc1nc2c(s1)CCCC2)c1ccc(C(=O)c2ccccc2)cc1	-	-	-	-	-	-
Nc1ccc2c(c1)Cc1cc(N)c(Cl)cc1-2	45µM	?	.	.	.	.
Cc1ccc(C)c(N2CCN(c3nc4ccccc4n4c(C)nnc34)CC2)c1	-	-	-	.	-	.
C=CCC[C@@H](Cc1ccc(F)cc1)C(=O)OC[C@@H](NC(=O)[C@@H](CC=C)CC(=O)N(CCO)Cc1ccccc1)c1ccccc1	-	-	.	-	.	.
SMILES	JMJD2A Tudor	HP1b chromo inh	BAZ2B block	L3MBTL1 inh	G9a inh	Sfp PPTase inh
CCC(=O)Nc1ccc(-c2nnc(SCC(=O)NCC3CCCO3)n2C)cc1 (stereo unspecified)	-	-	-	-	8.91µM	-
N#Cc1ccsc1NC(=O)CN1CCN(c2ccccc2)CC1	-	-	-	-	-	-
COC(=O)/C=C1\N/C(=N/c2nc(C)c3cc(OC)ccc3n2)NC1=O	-	-	-	-	-	-
COCc1nnc(NC(=O)c2ccc(S(=O)(=O)N(CC(C)C)CC(C)C)cc2)o1	-	-	?	-	-	-
COc1ccc(Cc2nc3c4cnn(-c5cccc(F)c5)c4ncn3n2)cc1	-	-	-	.	-	.
CCc1ccccc1S(=O)(=O)Cc1ccc(C(=O)N2CCN(c3ccccn3)CC2)o1	-	-	-	.	79µM	?
CCOC(=O)c1sc(=S)n(C)c1C	-	-	-	.	-	-
Cc1ccc(C)c(N2CCN(C(=O)c3cc4cc5ccc(C)cc5nc4o3)CC2)c1	-	-	.	.	-	.
COc1ccc2oc(=O)c(/C(C)=N/Nc3ccccc3)cc2c1	-	-	.	.	12.6µM	-
CCOC(=O)C1CCCN(C(=O)CCc2nnc(-c3ccc(C(C)=O)s3)o2)C1 (stereo unspecified)	-	-	-	.	35µM	-
Cc1cc(C)n(CC(=O)NNC(=O)C2CC(=O)N(Cc3ccccc3Cl)C2)n1 (stereo unspecified)	-	-	-	.	45µM	-
O=C(NCCO)c1ccc2nc(-c3ccco3)c(-c3ccco3)nc2c1	22µM	45µM	?	.	1.4µM	10µM
Cc1ccn2c(c1)nc(=S)n2C(=O)c1ccccc1	-	-	-	-	44.7µM	-
Oc1c(N=NC(=S)Nc2ccccc2F)c2ccccc2n1Cc1cccc(Cl)c1	?	?	11.2µM	.	?	-
Cc1ccc(NS(=O)(=O)c2cc([N+](=O)[O-])ccc2NNC(=S)Nc2cccc(Cl)c2)c(C)c1	?	?	20µM	25µM	16µM	7.9µM
O=C1C=C(c2cc(C(F)(F)F)cc(C(F)(F)F)c2)C[C@@H](c2ccc(Cl)cc2)C1	-	-	-	-	-[2.33 µM]	.
CC1CCN(c2c([N+](=O)[O-])nn(-c3ccc4c(c3)OCCO4)[n+]2[O-])CC1	?	?	22.4µM	.	35.5µM	-
OC(COCC1COc2ccccc2O1)CN1CCN(c2ccccn2)CC1 (stereo unspecified)	45µM!	-	-	-	-	-
COCCCNC(=O)C(Cc1ccccc1)NS(=O)(=O)c1ccc2c(c1)c(=O)n(C)c(=O)n2C (stereo unspecified)	-	-	-	-	-[12.7 µM]	-
NC(=O)c1cc(-c2csc(NCCc3ccccc3)n2)ccc1O	?	?	56µM	.	35µM	?
CC1=C(C(=O)NCc2ccccn2)C2(CCC(C)CC2)OC1=O (stereo unspecified)	28µM	-	79µM	-	10µM	-
C[C@H]1C=C2C=C[C@H](C)[C@H](CC[C@@H]3C[C@@H](O)CC(=O)O3)[C@H]2[C@@H](OC(=O)[C@@H](C)CCO)C1	.	.	.	.	.	-
CCOc1ccc(CN(C(=O)/C=C/c2ccco2)C2CCS(=O)(=O)C2)cc1 (stereo unspecified)	-	-	?	.	45µM	?
NCCCCCCCCCCNS(=O)(=O)c1cccc2c(Cl)cccc12	.	.	.	.	.	50µM
O=C(CSc1ccc(-c2ccccn2)nn1)N1CCCC1	3.2µM	-	7.1µM	.	3.5µM	45µM
Cn1c(=O)c2[nH]c(N=NNc3ccccc3F)nc2n(C)c1=O	7.9µM	20µM	20µM	-	1.8µM	25µM
Cc1ccccc1CNC(=O)C1CCN(c2nnc(-n3c(C)ccc3C)s2)CC1	-	-	-	.	-	.
